# Measured values as given in article PMC5540273 (PLoS ONE, 2017).
# Legend:
# Conditions in all cases: concentration: 1 μM, replicates: in singlicate; n = 1
# IRAK4 = tested on: IRAK4
# ITK = tested on: ITK
# [1] = tested on: JAK1(JH1domain-catalytic)
# [2] = tested on: JAK1(JH2domain-pseudokinase)
# [3] = tested on: JAK2(JH1domain-catalytic)
# [4] = tested on: JAK3(JH1domain-catalytic)
# JNK1 = tested on: T1, JNK1
# T1 construct: gene MAPK8
# JNK2 = tested on: T2, JNK2
# T2 construct: gene MAPK9
# JNK3 = tested on: T3, JNK3
# T3 construct: gene MAPK10
# KIT-autoinhibited = tested on: KIT-autoinhibited
# KIT = tested on: KIT
# LATS1 = tested on: LATS1
# LATS2 = tested on: LATS2
# LCK = tested on: LCK
# LIMK1 = tested on: LIMK1
# LIMK2 = tested on: LIMK2
# LKB1 = tested on: T4, LKB1
# T4 construct: gene STK11
# LOK = tested on: T5, LOK
# T5 construct: gene STK10
# LRRK2 = tested on: LRRK2
# LTK = tested on: LTK
# 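Further: KINOMEscan kinase panel screen.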
Compound,%Inh (IRAK4),%Inh (ITK),%Inh [1],%Inh [2],%Inh [3],%Inh [4],%Inh (JNK1),%Inh (JNK2),%Inh (JNK3),%Inh (KIT-autoinhibited),%Inh (KIT),%Inh (LATS1),%Inh (LATS2),%Inh (LCK),%Inh (LIMK1),%Inh (LIMK2),%Inh (LKB1),%Inh (LOK),%Inh (LRRK2),%Inh (LTK)
O=C(Nc1n[nH]c2nc(-c3nccs3)c(Br)cc12)C1CCCC1 [SB-742609],39%,24%,16%,0%,23%,0%,38%,27%,17%,16%,7%,9%,0%,9%,19%,0%,0%,0%,35%,0%
CC1=C(C(=O)Nc2cc3cn[nH]c3cc2F)C(c2ccc(C(F)(F)F)cc2)CC(=O)N1 (stereo not shown) [GSK429286],17%,13%,40%,0%,62%,29%,21%,25%,15%,0%,9%,0%,39%,22%,0%,0%,0%,0%,12%,0%
O=C(Nc1n[nH]c2nc(-c3nccs3)c(Br)cc12)C1CC1 [SB-742251],43%,13%,1%,21%,36%,0%,41%,16%,16%,0%,1%,24%,0%,0%,0%,0%,0%,0%,32%,0%
COC(=O)c1c(-c2ccccc2)c2cc(C(=O)O)ccc2c(=O)n1Cc1ccccc1,22%,5%,2%,0%,0%,0%,0%,0%,0%,0%,93.1%,22%,0%,0%,1%,0%,0%,0%,0%,0%
Cl.c1ccc(-c2n[nH]cc2-c2ccnc(-c3ccc(CN4CCOCC4)cc3)c2)nc1 [GW776245],0%,0%,0%,2%,0%,0%,31%,17%,20%,0%,8%,3%,0%,0%,5%,19%,18%,0%,0%,28%
